From the antibiotic and cytotoxicity screens of Wong et al. (2023) come the findings set out here.

In all, about 39,000 compounds went through this assay and about 3,300 (8.5%) were called active. The entries come from a sample that favours actives as a whole.

This assay has as its system HepG2. Briefly: cytotoxicity call (relative viability < 0.9). Particulars: 10 µM.
`Cc1noc(C)c1S(=O)(=O)Nc1ccc2c(c1)C(=O)N([C@@H](C)CO)C[C@@H](C)[C@@H](CN(C)C(=O)Nc1ccc(F)cc1)OCCCC[C@@H](C)O2`: the cytotoxicity call was “inactive”. Under `COc1ccc(S(=O)(=O)N(C)C[C@H]2Oc3ccc(NC(=O)c4ccncc4)cc3CC(=O)N([C@H](C)CO)C[C@@H]2C)cc1` stands “inactive”; under `COc1ccc2c(c1)C(=O)C(=O)N2`, “inactive”. With `C[C@H](CO)N1C[C@H](C)[C@H](CN(C)Cc2ccc(Cl)c(Cl)c2)Oc2ccc(NC(=O)Nc3cccc4ccccc34)cc2CC1=O` the entry was “inactive”; with `COc1ccc(cc1)CN1C[C@]2(CN(C2)C(=O)Cc2ccncc2)c2c([nH]c3cc(ccc23)OC)[C@H]1CO`, “inactive”. With `O=C(C[C@H]1C=C[C@@H](NC(=O)CN2CCOCC2)[C@@H](CO)O1)NCc1cccc(F)c1` the entry was “inactive”; with `C[C@@H]1CN([C@@H](C)CO)C(=O)c2cc(NC(=O)Nc3ccc(F)cc3)ccc2O[C@@H]1CN(C)Cc1ccc(C(=O)Nc2ccccc2N)cc1`, “inactive”; with `Cc1noc(C)c1S(=O)(=O)Nc1cccc2c1O[C@H](CN(C)S(=O)(=O)c1c(C)noc1C)[C@H](C)CN([C@@H](C)CO)C2=O`, “inactive”. Regarding `Cc1ccc(S(=O)(=O)Nc2ccc3c(c2)C(=O)N([C@H](C)CO)C[C@@H](C)[C@H](CN(C)C(=O)Nc2ccccc2)OCCCC[C@@H](C)O3)cc1`, the cytotoxicity call was “inactive”. With `O=C(C[C@@H]1C[C@@H]2c3cc(NC(=O)c4ccc5c(c4)OCO5)ccc3O[C@@H]2[C@@H](CO)O1)NCc1ccc(Oc2ccccc2)cc1` the entry was “inactive”; with `NC(=O)CCC(N)C(=O)O` (stereo unspecified), “active”; with `C[C@@H]1CN([C@@H](C)CO)C(=O)c2cc(C#Cc3ccccc3)cnc2O[C@@H]1CN(C)S(=O)(=O)c1ccccc1F`, “active”. Under `CC=NN(C)C=O` stands “inactive”. Take `C[N+](C)(C)CCCCNC(=O)[C@H]1C[C@H]2C(=O)N[C@@H](CCCC[N+](C)(C)C)C(=O)N2[C@H]1c1cccc(OCCO)c1`: the cytotoxicity call was “inactive”. With `O=C1CO[C@H]2CN(S(=O)(=O)c3ccccc3)C[C@@H]2N1` the entry was “inactive”; with `O=C(C[C@H]1C[C@H]2c3cc(NC(=O)c4ccc5c(c4)OCO5)ccc3O[C@H]2[C@H](CO)O1)NCc1ccc(Oc2ccccc2)cc1`, “active”. Under `CCC(=O)N[C@@H]1CC[C@@H](CC(=O)OC)O[C@@H]1CO` stands “inactive”.

Turning to `CN(C)C(CCOc1cccc2ccccc12)c1ccccc1.Cl` (stereo unspecified), the cytotoxicity call was “active”. In the case of `CC(C)NC(=O)N(C)C[C@@H]1Oc2ccc(NC(=O)CCC(F)(F)F)cc2C(=O)N([C@H](C)CO)C[C@H]1C`, the cytotoxicity call is “inactive”.

Take `C[C@H](CO)N1C[C@H](C)[C@H](CN(C)S(=O)(=O)c2ccc(F)cc2)Oc2ncc(C#CC(C)(C)O)cc2C1=O`: the cytotoxicity call is “inactive”.

Regarding `C[C@H]1CCCCO[C@@H](CN(C)Cc2ccncc2)[C@@H](C)CN([C@@H](C)CO)C(=O)c2cc(NC(=O)Nc3ccc(C(F)(F)F)cc3)ccc2O1`, the cytotoxicity call is “inactive”. With `O=C(C[C@@H]1CC[C@@H]2[C@H](COC[C@@H](O)CN2Cc2cc(F)ccc2F)O1)N[C@@H]1CCN(Cc2ccccc2)C1` the entry was “inactive”; with `Cc1ccc(S(=O)(=O)N(C)C[C@H]2OCCCC[C@H](C)Oc3ccc(NC(=O)Nc4cccc5ccccc45)cc3C(=O)N([C@H](C)CO)C[C@H]2C)cc1`, “inactive”; with `C[C@@H]1CN([C@H](C)CO)C(=O)c2cccc(NS(=O)(=O)c3ccc(F)cc3)c2O[C@H]1CN(C)S(=O)(=O)c1ccc(F)cc1`, “inactive”. With `Cc1ccc(S(=O)(=O)Nc2ccc3c(c2)C(=O)N([C@@H](C)CO)C[C@@H](C)[C@@H](CN(C)C(=O)Nc2ccccc2)OCCCC[C@H](C)O3)cc1` the entry was “inactive”. Under `C[C@@H]1CCCCO[C@@H](CN(C)CC2CCCCC2)[C@@H](C)CN([C@H](C)CO)C(=O)c2cc(NC(=O)CCCN(C)C)ccc2O1` stands “inactive”. On to `COc1ccc(CN(C)C[C@H]2OCCCC[C@H](C)Oc3ccc(NC(=O)Nc4ccc(C(F)(F)F)cc4)cc3C(=O)N([C@H](C)CO)C[C@H]2C)cc1`, for which the cytotoxicity call was “active”. In the case of `O=C(O)Cn1nc2ccccc2n1`, the cytotoxicity call is “inactive”. With `O=C1N[C@H](Cc2ccccc2)COC(=O)[C@@H](Cc2ccc(F)cc2)CCC=CC[C@@H]1CC(=O)N(CCO)Cc1ccccc1` the entry was “inactive”. With `C[C@H]1CN([C@@H](C)CO)C(=O)CCCn2nncc2CO[C@H]1CN(C)S(=O)(=O)c1ccc(C#N)cc1` the entry was “inactive”. Under `C[C@@H]1CN([C@@H](C)CO)C(=O)c2cc(NC(=O)NC3CCCCC3)ccc2O[C@@H](C)CCCCO[C@@H]1CN(C)Cc1ccc(C(F)(F)F)cc1` stands “inactive”; under `CCOC(=O)[C@H](CCc1ccccc1)N[C@@H](C)C(=O)N1C(=O)N(C)C[C@H]1C(=O)O`, “inactive”; under `C[C@@H]1CCCCO[C@@H](CN(C)Cc2ccc(Cl)c(Cl)c2)[C@@H](C)CN([C@H](C)CO)C(=O)c2cc(NC(=O)NC3CCCCC3)ccc2O1`, “inactive”.

As for `COCC(=O)N(C)C[C@H]1Oc2cc(-c3ccc(C#N)cc3)ccc2S(=O)(=O)N([C@H](C)CO)C[C@H]1C`, the cytotoxicity call is “inactive”.

Regarding `CC(=O)N(O)CCC[C@H]1NC(=O)CNC(=O)CNC(=O)CNC(=O)[C@@H](CCCN(O)C(C)=O)NC(=O)[C@@H](CCCN(O)C(C)=O)NC1=O`, the cytotoxicity call was “inactive”. For the compound `N=C(C[n+]1ccccc1)NO`, the cytotoxicity call is “active”. Consider `C[C@H]1CN([C@@H](C)CO)C(=O)Cc2cc(NC(=O)CCCN(C)C)ccc2O[C@@H]1CN(C)Cc1ccc(Oc2ccccc2)cc1`, for which the cytotoxicity call was “active”. Under `Cc1cc(F)ccc1S(=O)(=O)N1[C@@H]2CC[C@@H](C2)[C@H]1c1nc2cccc(OCc3ccc(F)cc3)c2[nH]1` stands “inactive”.

Consider `C[C@H]1CCCCO[C@@H](CN(C)C(=O)Nc2ccc(C(F)(F)F)cc2)[C@@H](C)CN([C@@H](C)CO)C(=O)c2cc(NC(=O)CCC(F)(F)F)ccc2O1`, for which the cytotoxicity call was “inactive”. Under `C[C@@H]1CN([C@H](C)CO)C(=O)Cc2cc(NC(=O)Nc3cccc4ccccc34)ccc2O[C@H]1CN(C)S(=O)(=O)c1ccc(F)cc1` stands “inactive”. On to `C[C@@H]1CCCCO[C@H](CN(C)S(=O)(=O)c2ccccc2)[C@H](C)CN([C@@H](C)CO)C(=O)c2cc(NC(=O)C3CCCCC3)ccc2O1`, for which the cytotoxicity call was “inactive”. Under `C=CC(=O)N1C[C@@H]2CC[C@H](O)[C@@H]2C1` stands “inactive”. With `O=C(OC1Cc2c(O)cc(O)cc2OC1c1cc(O)c(O)c(O)c1)c1cc(O)c(O)c(O)c1` (stereo unspecified) the entry was “inactive”; with `Cn1cnnc1Sc1c([N+](=O)[O-])ncn1C`, “inactive”; with `O=C(Nc1ccccc1)N1c2ccccc2CCc2ccccc21`, “inactive”. With `CNC[C@@H]1Oc2ccc(NC(=O)Cn3cnnn3)cc2C(=O)N([C@@H](C)CO)C[C@H]1C` the entry was “inactive”; with `C[C@H](CO)N1C[C@H](C)[C@@H](CN(C)Cc2ccccn2)Oc2ncc(C#Cc3cccc(F)c3)cc2C1=O`, “inactive”; with `Cc1cc(C(=O)Nc2cccc3c2O[C@H](CN(C)Cc2ccc(C(=O)O)cc2)[C@H](C)CN([C@@H](C)CO)C3=O)n(C)n1`, “inactive”. Turning to `CC(C)(C)NCCCCOc1ccc(Cl)cc1C(C)(C)C`, the cytotoxicity call was “active”. With `C[C@@H]1CCCCO[C@@H](CN(C)S(=O)(=O)c2cccs2)[C@@H](C)CN([C@H](C)CO)C(=O)c2cc(NS(=O)(=O)c3ccc(Cl)cc3)ccc2O1` the entry was “inactive”; with `C[C@@H]1CN([C@H](C)CO)C(=O)c2c(c3ccccc3n2C)-c2ccccc2CO[C@@H]1CN(C)C(=O)NC1CCCCC1`, “inactive”. As for `CC(C)C[C@@H]1NC(=O)[C@@H]2C[C@H](C(=O)NCCCCCNC(=O)CS)[C@H](c3ccc(O)cc3)N2C1=O`, the cytotoxicity call is “inactive”. With `C[C@H](CO)N1C[C@H](C)[C@H](CN(C)S(=O)(=O)c2cccs2)OCCCC[C@H](C)Oc2ccc(NC(=O)NC3CCCCC3)cc2C1=O` the entry was “inactive”; with `CN(C)CCCNC(=O)C[C@@H]1CC[C@H]2[C@@H](COC[C@@H](O)CN2C(=O)c2cc(Cl)cc(Cl)c2)O1`, “inactive”; with `CC(=O)OC1CC(OC(C)=O)C2(C)C(CC(O)C3(C)C2CCC2(C)C(c4ccoc4)OC(=O)C4OC423)C1(C)C` (stereo unspecified), “inactive”.

With `COc1ccc(NC(=O)N(C)C[C@@H]2OCCCC[C@@H](C)Oc3ccc(NC(=O)c4ccccc4)cc3C(=O)N([C@H](C)CO)C[C@H]2C)cc1`, the cytotoxicity call is “active”.

With `C[C@H](CO)N1C[C@H](C)[C@H](CN(C)Cc2ccncc2)Oc2ccc(NS(=O)(=O)c3ccc(F)cc3)cc2CC1=O`, the cytotoxicity call was “inactive”. With `COc1cccc2c1C(=O)c1c(O)c3c(c(O)c1C2=O)C[C@@](O)(C(=O)CO)C[C@@H]3O[C@H]1C[C@H](N)[C@H](O)[C@H](C)O1` the entry was “active”. For `C[C@H](CO)N1C[C@H](C)[C@H](CN(C)C(=O)N[C@H](C)c2ccccc2)OCc2ccccc2-c2c(n(C)c3ccccc23)C1=O`, the cytotoxicity call was “inactive”. Under `CC(C)C(=O)Nc1cccc(Cl)c1` stands “inactive”; under `COc1ccc(C[C@H](NC(=O)[C@H](C)NC(=O)CN2CCOCC2)C(=O)N[C@@H](Cc2ccccc2)C(=O)[C@@]2(C)CO2)cc1`, “active”. With `C[C@H]1CN([C@@H](C)CO)C(=O)c2cccc(NS(=O)(=O)c3ccc(F)cc3)c2O[C@H]1CN(C)S(C)(=O)=O` the entry was “inactive”; with `COc1ccc(NC(=O)Nc2ccc3c(c2)C(=O)N([C@H](C)CO)C[C@@H](C)[C@@H](CN(C)S(=O)(=O)c2ccccc2)OCCCC[C@H](C)O3)cc1`, “inactive”. With `CC(=O)c1ccn[nH]1` the entry was “inactive”; with `C[C@H]1CN([C@@H](C)CO)C(=O)Cc2cc(NC(=O)Nc3ccc(C(F)(F)F)cc3)ccc2O[C@H]1CN(C)Cc1ccc(-c2ccccc2)cc1`, “active”; with `C[C@@H]1CN([C@H](C)CO)C(=O)c2cc(NC(=O)Nc3ccc(F)cc3)ccc2O[C@@H]1CN(C)S(C)(=O)=O`, “inactive”. On to `COc1cccc(S(=O)(=O)Nc2ccc3c(c2)OC[C@@H](C)N(C(=O)Cc2cccnc2)C[C@@H](C)[C@@H](OC)CN(C)C3=O)c1`, for which the cytotoxicity call is “inactive”.

Take `C[C@@H]1CCCCO[C@H](CN(C)CC2CCCCC2)[C@H](C)CN([C@H](C)CO)C(=O)c2cc(NC(=O)Nc3cccc4ccccc34)ccc2O1`: the cytotoxicity call is “active”. Under `C[C@H](CO)N1C[C@H](C)[C@H](CN(C)S(=O)(=O)c2ccc3c(c2)OCCCO3)OCc2cnnn2CCCC1=O` stands “inactive”. With `C[C@H]1CN([C@@H](C)CO)C(=O)CCCn2nncc2CO[C@H]1CN(C)C(=O)c1ccc(N2CCN(C)CC2)cc1` the entry was “inactive”. With `COc1ccc(CN(C)C[C@@H]2OCCCC[C@@H](C)Oc3ccc(NS(=O)(=O)c4ccc(F)cc4)cc3C(=O)N([C@H](C)CO)C[C@H]2C)cc1` the entry was “inactive”; with `CC(C)NC(=O)N(C)C[C@H]1Oc2ccc(NS(=O)(=O)c3cn(C)cn3)cc2CC(=O)N([C@@H](C)CO)C[C@@H]1C`, “inactive”.

`C[C@@H]1CN([C@@H](C)CO)C(=O)c2cc(-c3cncnc3)cnc2O[C@H]1CN(C)C(=O)Nc1ccc2c(c1)OCO2`: the cytotoxicity call is “inactive”. Consider `C[C@@H]1CCCCO[C@@H](CN(C)Cc2ccncc2)[C@@H](C)CN([C@@H](C)CO)C(=O)c2cc(NC(=O)Cc3ccccc3)ccc2O1`, for which the cytotoxicity call was “inactive”. With `C[C@H]1CN([C@@H](C)CO)S(=O)(=O)c2ccc(C#Cc3cccnc3)cc2O[C@H]1CN(C)C(=O)Nc1ccc2c(c1)OCO2`, the cytotoxicity call was “inactive”. As for `C[C@H](CO)N1C[C@H](C)[C@@H](CN(C)C(=O)C2CCOCC2)Oc2ncc(C#CCc3ccccc3)cc2C1=O`, the cytotoxicity call is “inactive”. With `Cn1cnc(CN)c1` the entry was “inactive”; with `C=CCOC(=O)[C@H]1[C@@H]2C(=O)O[C@@H](c3ccccc3)[C@@H](c3ccccc3)N2[C@@H](c2ccc(OCCOC(=O)[C@H]3C[C@H]4C(=O)N[C@@H](CCCCNC(C)=O)C(=O)N4[C@H]3c3cccc(OCCO)c3)cc2)[C@]12C(=O)Nc1ccc(I)cc12`, “inactive”. Under `CC(C)NC(=O)Nc1ccc2c(c1)CC(=O)N([C@H](C)CO)C[C@@H](C)[C@@H](CN(C)Cc1ccc(Oc3ccccc3)cc1)O2` stands “active”; under `COc1ccc(COC[C@]23N=C4SCCCN4[C@H](c4ccccc4O2)[C@H]3COC(=O)c2ccccc2)cc1`, “inactive”. Under `C[C@H](CO)N1C[C@H](C)[C@H](CN(C)C(=O)Nc2ccc(C(F)(F)F)cc2)Oc2ccc(NC(=O)NC3CCCCC3)cc2C1=O` stands “active”.
